Tests used:
Assay in all cases: PBM binding z-score (relative to random genomic background probes); higher = stronger binding; sequences stand for … in GC…GCGATTGACAGCGTAGAATGAAGG
[1] = system: FXR:RXRa (NR concentration 270 nM, RXRa partner concentration 90 nM)
How it was run: (§1)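 Ligand-free nuclear receptor dimers were bound for 1 h to custom Agilent 4×180K protein-binding microarrays. Detection used antibodies against each partner (one per run). Binding z-scores rest on regression-normalized fluorescence, with random background probes as the reference.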

[2] = system: LXRa:RXRa (NR concentration 270 nM, RXRa partner concentration 90 nM)
How it was run: as §1

[3] = system: LXRa homodimer (NR concentration 270 nM)
How it was run: as §1

[4] = system: LXRb:RXRa (NR concentration 270 nM, RXRa partner concentration 90 nM)
How it was run: as §1

[5] = system: LXRb homodimer (NR concentration 270 nM)
How it was run: as §1

[6] = system: PPARa:RXRa (NR concentration 270 nM, RXRa partner concentration 90 nM)
How it was run: as §1

[7] = system: PPARg:RXRa (NR concentration 180 nM, RXRa partner concentration 90 nM)
How it was run: as §1

[8] = system: PPARg:RXRa 270nM:90nM, anti-RXR (NR concentration 270 nM, RXRa partner concentration 90 nM)
How it was run: as §1

[9] = system: PPARg:RXRa 30nM:10nM, anti-RXR (NR concentration 30 nM, RXRa partner concentration 10 nM)
How it was run: as §1

[10] = system: PPARg:RXRa 90nM:30nM, anti-RXR (NR concentration 90 nM, RXRa partner concentration 30 nM)
How it was run: as §1

[11] = system: PPARg:RXRa DBDmut IVT, anti-RXR (DBD mutation: RXRa K156A/R161A, NR concentration 270 nM, RXRa partner concentration 90 nM)
How it was run: as §1

[12] = system: PPARg:RXRa IVT, anti-PPARg (NR concentration 270 nM, RXRa partner concentration 90 nM)
How it was run: as §1

[13] = system: PPARg DBDmut:RXRa IVT, anti-PPARg (DBD mutation: PPARg1 K132A/R137A, NR concentration 270 nM, RXRa partner concentration 90 nM)
How it was run: as §1

[14] = system: PPARg DBDmut IVT, anti-PPARg (DBD mutation: PPARg1 K132A/R137A, NR concentration 270 nM)
How it was run: as §1

[15] = system: PPARg homodimer (NR concentration 180 nM)
How it was run: as §1

[16] = system: PXR:RXRa (NR concentration 270 nM, RXRa partner concentration 90 nM)
How it was run: as §1

[17] = system: PXR homodimer (NR concentration 270 nM)
How it was run: as §1

[18] = system: RARa:RXR (NR concentration 270 nM, RXRa partner concentration 90 nM)
How it was run: as §1

[19] = system: RARa homodimer (NR concentration 270 nM)
How it was run: as §1

[20] = system: RARb:RXRa (NR concentration 270 nM, RXRa partner concentration 90 nM)
How it was run: as §1

Sequence | PBM binding z-score [1] | PBM binding z-score [2] | PBM binding z-score [3] | PBM binding z-score [4] | PBM binding z-score [5] | PBM binding z-score [6] | PBM binding z-score [7] | PBM binding z-score [8] | PBM binding z-score [9] | PBM binding z-score [10] | PBM binding z-score [11] | PBM binding z-score [12] | PBM binding z-score [13] | PBM binding z-score [14] | PBM binding z-score [15] | PBM binding z-score [16] | PBM binding z-score [17] | PBM binding z-score [18] | PBM binding z-score [19] | PBM binding z-score [20]
CCAGACAGGTGAGAGGGTAACTCAGCCTCGATTA | 0.0104 | 0.0679 | -0.0244 | 0.043 | -0.609 | 1.65 | 1.99 | 2.94 | 0.655 | 2.18 | 0.762 | 1.58 | -0.651 | -0.852 | 0.818 | -0.0811 | -0.117 | 0.443 | 0.0595 | 0.951
ACTTTTAGTTGAGACGAGGGCAACCGATAGGTTG | 0.762 | 0.517 | -0.32 | 0.176 | 0.689 | 0.546 | 0.448 | 0.362 | 0.289 | 0.332 | 0.771 | 0.663 | 1.4 | 1.16 | 0.208 | 1.33 | 0.341 | 1.59 | 0.167 | 1.24
ATCTCGAGGTAACAAGTTCAGTGAAAGAGAGGAC | 0.617 | 0.888 | 0.333 | 0.61 | 0.253 | 1.51 | 0.717 | 0.867 | -0.0837 | 0.456 | 0.257 | 1.41 | 0.523 | 1.06 | 0.56 | 1.74 | 1.63 | 1.3 | 0.416 | 1.73
CGTCAAAGTTCAACTAAGGTAACGTAGAGCACGC | 7.03 | 5.95 | 4.18 | 4.04 | 1.71 | 5.1 | 5.31 | 5.6 | 2.54 | 4.47 | 0.564 | 2.32 | 0.885 | 0.785 | 3.17 | 5.54 | 3.81 | 4.57 | 1.67 | 5.24
TCGAGTTGGTCAAAGGTCACACACTCGAAATGCG | 5.98 | 5.57 | 3.08 | 5.33 | 0.74 | 6.37 | 10.4 | 9.4 | 8.64 | 11.3 | 1.75 | 5.88 | 1.98 | 1.49 | 8.37 | 6.29 | 1.41 | 7.61 | 4 | 4.9
ATACCAAGGTAATCGTGAGGTCGTTGATACTAAC | 1.31 | 1.48 | 0.673 | 1.29 | 0.295 | 1.38 | 0.484 | 0.308 | -0.0613 | 0.22 | 0.339 | 0.661 | 0.385 | 0.929 | 0.827 | 2.55 | 1.36 | 2.06 | -0.0819 | 1.07
CGTATTAGTTGACCATAAGGGCAACCGAAGCTCG | 0.6 | 0.437 | 0.259 | 0.258 | 0.134 | 0.617 | 0.684 | 0.523 | -0.0743 | 0.805 | 0.0759 | 0.784 | 0.0678 | -0.147 | 1.44 | 0.388 | 0.0683 | 0.881 | 0.774 | 1.26
CCTTACGGCTCAAGGTTATAGCACGGGTGGTACG | 0.272 | 0.347 | 0.117 | 0.126 | -0.259 | 0.445 | 0.607 | 0.552 | 0.388 | 0.076 | -0.441 | -0.312 | -1.23 | -0.222 | 0.358 | 0.204 | 0.404 | 0.389 | 0.282 | 0.562
TGAATGCGGTTAAAGATCAGGGAACGTGGCGTCG | -0.28 | -0.16 | -0.66 | -0.519 | -0.199 | 1.25 | 1.64 | 3.54 | 1.66 | 2.98 | -0.715 | 0.725 | 0.416 | 0.69 | 0.0368 | -0.493 | -0.492 | -0.11 | -0.405 | 0.315
GCGACTGGGTCATCAGCAGGTTACCATAACTTAA | 2.66 | 1.93 | -0.34 | 2.04 | -1.03 | 4.06 | 5.18 | 4.73 | 1.52 | 3.88 | 5.38 | 5.94 | 0.513 | -0.691 | 1.31 | 2.22 | -0.585 | 3.39 | -0.469 | 3.23
CCTACTGGGCCAAAGGTCATTGATTCCAATGCTC | 4.82 | 5.3 | 4.17 | 4.72 | 0.913 | 6.33 | 12 | 10.5 | 10.7 | 11.4 | 5.22 | 7.01 | 0.541 | 0.177 | 3.56 | 5.31 | 2.33 | 6.35 | 1.33 | 4.46
CTACCAAGGTGCACAAGGTCGTTGATTACTATTC | 0.933 | 1.22 | 0.723 | 1.74 | -0.173 | 1.69 | 0.548 | 0.538 | -0.186 | 0.246 | 0.47 | 0.223 | 0.019 | -0.417 | 0.705 | 1.86 | 1.22 | 1.87 | 0.655 | 1.29
AGTACGAGGGCAATGAGTTGATAGCACGGGTGGC | 0.396 | 0.352 | -0.477 | 0.0796 | -0.401 | 0.795 | 1.08 | 0.242 | -0.0294 | 0.117 | 1.59 | 1.15 | 0.233 | 0.248 | 0.203 | 1.32 | 5.08 | 0.221 | 0.00797 | 2.08
ACTAGCAGGCCAAGGTTGGGTCACTCAAACAAAG | -0.0834 | -0.151 | -0.416 | 0.203 | -1.03 | 1.39 | 0.643 | 1.19 | -0.515 | 0.491 | 0.282 | 0.868 | -0.95 | -1.46 | 0.597 | 0.524 | -0.493 | 1.24 | -0.93 | 1.69
